Data taken from PubChem BioAssay (EPA / NIEHS).
Several values for one entry are separate records, joined by “and”; a condition that tells them apart may be missing. Equal entries are not always repeated. Activity calls are given as the source filed them. Rule for the calls: active = hit-call score of the fitted dose curve at least 0.9, where 1 is the maximum; inconclusive = response in the unintended direction; inactive = score below 0.9.

Each compound was assayed against rat CYP2A2, Cyp2a2 (gene 24895) (UniProt P15149) (assay: NVS_ADME_rCYP2A2: NovaScreen (NVS) CYP450-related Enzyme Activity (ADME) Assay for rat CYP2A2 (AID 2283116)).
Chain of rat CYP2A2, Cyp2a2 (gene 24895) (P15149 whole entry, looked up): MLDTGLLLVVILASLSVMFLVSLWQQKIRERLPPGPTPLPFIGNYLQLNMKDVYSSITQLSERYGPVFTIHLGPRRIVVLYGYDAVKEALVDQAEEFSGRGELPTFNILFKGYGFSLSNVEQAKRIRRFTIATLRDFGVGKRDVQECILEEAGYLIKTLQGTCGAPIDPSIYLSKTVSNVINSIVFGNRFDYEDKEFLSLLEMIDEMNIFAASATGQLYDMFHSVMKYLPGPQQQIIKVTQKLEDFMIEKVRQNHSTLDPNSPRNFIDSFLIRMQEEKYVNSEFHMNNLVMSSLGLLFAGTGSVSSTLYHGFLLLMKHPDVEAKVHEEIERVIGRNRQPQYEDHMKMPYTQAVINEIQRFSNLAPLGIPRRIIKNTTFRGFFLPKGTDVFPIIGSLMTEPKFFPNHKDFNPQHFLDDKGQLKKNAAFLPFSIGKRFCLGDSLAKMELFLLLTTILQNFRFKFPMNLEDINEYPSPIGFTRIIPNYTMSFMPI
Experimental: NVS_ADME_rCYP2A2 is a biochemical, single-readout assay that uses extracted gene-proteins in a cell-free assay. Measurements were taken 0.2 hour after chemical dosing in a 96-well plate.NVS_ADME_rCYP2A2 is one of one assay component(s) measured or calculated from the NVS_ADME_rCYP2A2 assay. It is designed to make measurements of enzyme activity, a form of enzyme reporter, as detected with fluorescence intensity signals by Fluorescence technology.Data from the assay component NVS_ADME_rCYP2A2 was analyzed into 1 assay endpoint. This assay endpoint, NVS_ADME_rCYP2A2, was analyzed in the positive analysis fitting direction relative to Acetonitrile as the negative control and baseline of activity. Using a type of enzyme reporter, loss-of-signal activity can be used to understand changes in the enzymatic activity as they relate to the gene Cyp2a2. Furthermore, this assay endpoint can be referred to as a primary readout, because this assay has produced multiple assay endpoints where this one serves a enzymatic activity function. To generalize the intended target to other relatable targets, this assay endpoint is annotated to the cyp intended target family, where the subfamily is xenobiotic metabolism.
Binding assays used specific radioligands (tritiated, iodinated) with non-radioactive competitive displacement ligands in agonist or antagonist protocols (as indicated) and various reference compounds and inhibitors to titrate specific binding to receptors and transporters. Most enzyme assays (CYPs, kinases, phosphatases, proteases, HDACs) used recombinant protein and specific substrates (fluorescence mostly, some colorimetric and radioactive) and inhibitors, followed by a biochemical separation of substrate and product. All assays for the biochemical HTS were initially run in duplicate at a single concentration (10 uM for CYP450 assays and 25 uM for all others). Assay-chemical combinations meeting a pre-defined threshold (e.g., 30% inhibition and other criteria defined below) were then run in singleton concentration-response format with maximum concentration of 20 uM for CYPs and 50 uM for all others. Each assay was run with positive and negative controls, and concurrent controls on every plate. The follow-up (secondary) screen tested active chemical-pairs in concentration series, as well as a few additional assays not tested in the primary screen, some selected negative inactives, and several cases re-run in the concentration series for confirmatory purposes.

SMILES	outcome	AC50
CCOP(=S)(OCC)Oc1ccc2c(C)c(Cl)c(=O)oc2c1	inactive	
CC[C@H](C)[C@H]1O[C@]2(C=C[C@@H]1C)C[C@@H]1C[C@@H](C/C=C(\C)[C@@H](O[C@H]3C[C@H](OC)[C@@H](O[C@H]4C[C@H](OC)[C@@H](NC)[C@H](C)O4)[C@H](C)O3)[C@@H](C)/C=C/C=C3\CO[C@@H]4[C@H](O)C(C)=C[C@@H](C(=O)O1)[C@]34O)O2		1.65 µM (active)
CCCOCC(=Nc1ccc(Cl)cc1C(F)(F)F)n1ccnc1		0.0294 µM (active)
CC(C)N(C(=O)SCC(Cl)=C(Cl)Cl)C(C)C	inactive	
CCOC(=O)CC(SP(=O)(OC)OC)C(=O)OCC (centres undefined)	inactive	
C=C(C)[C@H]1Cc2c(ccc3c2O[C@@H]2COc4cc(OC)c(OC)cc4[C@@H]2C3=O)O1	inactive	
Nc1c(Cl)cc([N+](=O)[O-])cc1Cl		0.113 µM (active)
C[Si](Cn1cncn1)(c1ccc(F)cc1)c1ccc(F)cc1		0.0595 µM (active)
C#CCC1=C(C)C(OC(=O)C2C(C=C(C)C)C2(C)C)CC1=O (centres undefined)		3.46 µM (active)
CCCCOC(=O)c1ccccc1C(=O)O		2.6 µM (active)
FC(F)C(F)(F)OCC(Cn1cncn1)c1ccc(Cl)cc1Cl (centres undefined)		0.074 µM (active)
CC(C1CC1)C(O)(Cn1cncn1)c1ccc(Cl)cc1 (centres undefined)		56.8 nM (active) and 76.2 nM (active)
CCC(=NOC/C=C/Cl)C1=C(O)CC(C2CCOCC2)CC1=O (centres undefined)	inactive	
CCc1cccc(C)c1N(C(=O)CCl)C(C)COC (centres undefined)		5.57 µM (active)
